Measurements from article PMC11006913.
Where a chain is given by its changes, count along the chain named.

Tests used:
Assay in all cases: PBM; 200 nM protein, PBS
Settings in all cases: dsDNA, one strand shown
[1] = target: HOXA7 (Homo sapiens, UniProt P31268 116-202)
[2] = target: T1, PAX4 (Homo sapiens, UniProt O43316 9-242, R200K)
T1 sequence: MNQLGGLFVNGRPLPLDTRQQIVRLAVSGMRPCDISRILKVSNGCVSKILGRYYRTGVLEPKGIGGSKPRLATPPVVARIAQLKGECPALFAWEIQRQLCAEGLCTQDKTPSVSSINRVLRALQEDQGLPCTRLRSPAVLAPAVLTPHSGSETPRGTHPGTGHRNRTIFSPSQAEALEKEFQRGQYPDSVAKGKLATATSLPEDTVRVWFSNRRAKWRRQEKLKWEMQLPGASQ

[3] = target: T2, PAX4 (Homo sapiens, UniProt O43316 9-242)
T2 sequence: T1 sequence with K192R

[4] = target: HOXA2 (Homo sapiens, UniProt O43364 129-215, R185T)
[5] = target: ALX3 (Homo sapiens, UniProt O95076 139-225, N203Q)
[6] = target: T3, PAX4 (Homo sapiens, UniProt O43316 9-242, R200Q)
T3 sequence: T1 sequence with K192Q

[7] = target: T4, PAX4 (Homo sapiens, UniProt O43316 9-242, F177V)
T4 sequence: T1 sequence with F169V, K192R

[8] = target: MSX2 (Homo sapiens, UniProt P35548 130-214)
[9] = target: ALX3 (Homo sapiens, UniProt O95076 139-225)
[10] = target: T5, PAX4 (Homo sapiens, UniProt O43316 9-242, F177Y)
T5 sequence: T1 sequence with F169Y, K192R

[11] = target: ALX3 (Homo sapiens, UniProt O95076 139-225, L168V)
[12] = target: T6, PAX4 (Homo sapiens, UniProt O43316 9-242, R227W)
T6 sequence: T1 sequence with K192R, R219W

[13] = target: HOXA7 (Homo sapiens, UniProt P31268 116-202, W177C)
[14] = target: HOXA4 (Homo sapiens, UniProt Q00056 201-287, W262F)
[15] = target: ALX3 (Homo sapiens, UniProt O95076 139-225, N203S)
[16] = target: T7, VENTX (Homo sapiens, UniProt O95231 78-163, R121Q)
T7 sequence: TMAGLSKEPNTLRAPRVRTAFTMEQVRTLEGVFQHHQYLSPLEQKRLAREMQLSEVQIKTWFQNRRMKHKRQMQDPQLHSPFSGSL

[17] = target: T8, VENTX (Homo sapiens, UniProt O95231 78-163, Y115F)
T8 sequence: T7 sequence with Y38F, Q44R

[18] = target: HOXA2 (Homo sapiens, UniProt O43364 129-215, R185K)
[19] = target: HOXA2 (Homo sapiens, UniProt O43364 129-215, Y150S)
[20] = target: HOXA2 (Homo sapiens, UniProt O43364 129-215)
HOXA2 (Homo sapiens, UniProt O43364 129-215), sequence (O43364 129-215): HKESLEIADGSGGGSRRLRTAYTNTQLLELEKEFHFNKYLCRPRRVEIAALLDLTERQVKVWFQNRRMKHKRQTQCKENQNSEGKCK

ALX3 (Homo sapiens, UniProt O95076 139-225, L168V), sequence (O95076 139-225 L168V): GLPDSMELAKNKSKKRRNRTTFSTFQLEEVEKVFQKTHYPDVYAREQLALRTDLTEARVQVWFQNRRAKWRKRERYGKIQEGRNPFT
ALX3 (Homo sapiens, UniProt O95076 139-225), sequence (O95076 139-225): as the sequence (O95076 139-225 L168V) above, with V30L counted along it
ALX3 (Homo sapiens, UniProt O95076 139-225, N203Q), sequence (O95076 139-225 N203Q): as the sequence (O95076 139-225 L168V) above, with V30L, N65Q counted along it
HOXA4, sequence (Q00056 201-287 W262F): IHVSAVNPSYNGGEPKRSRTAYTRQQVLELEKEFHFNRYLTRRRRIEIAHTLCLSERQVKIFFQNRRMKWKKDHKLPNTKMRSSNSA
ALX3 (Homo sapiens, UniProt O95076 139-225, N203S), sequence (O95076 139-225 N203S): as the sequence (O95076 139-225 L168V) above, with V30L, N65S counted along it
MSX2, sequence (P35548 130-214): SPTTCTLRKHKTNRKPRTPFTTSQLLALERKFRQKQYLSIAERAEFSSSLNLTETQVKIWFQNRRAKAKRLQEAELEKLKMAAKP
HOXA2 (Homo sapiens, UniProt O43364 129-215, R185T), sequence (O43364 129-215 R185T): as the sequence (O43364 129-215) above, with R57T counted along it
HOXA7 (Homo sapiens, UniProt P31268 116-202), sequence (P31268 116-202): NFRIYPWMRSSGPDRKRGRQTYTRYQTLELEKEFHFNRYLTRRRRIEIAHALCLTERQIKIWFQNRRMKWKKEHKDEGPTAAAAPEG
HOXA2 (Homo sapiens, UniProt O43364 129-215, Y150S), sequence (O43364 129-215 Y150S): as the sequence (O43364 129-215) above, with Y22S counted along it
HOXA7 (Homo sapiens, UniProt P31268 116-202, W177C), sequence (P31268 116-202 W177C): as the sequence (P31268 116-202) above, with W62C counted along it
HOXA2 (Homo sapiens, UniProt O43364 129-215, R185K), sequence (O43364 129-215 R185K): as the sequence (O43364 129-215) above, with R57K counted along it

Sequence	binding signal [1]	binding signal [2]	binding signal [3]	binding signal [4]	binding signal [5]	binding signal [6]	binding signal [7]	binding signal [8]	binding signal [9]	binding signal [10]	binding signal [11]	binding signal [12]	binding signal [13]	binding signal [14]	binding signal [15]	binding signal [16]	binding signal [17]	binding signal [18]	binding signal [19]	binding signal [20]
AATTAACT	11.2 upbm affinity estimate (log intensity, higher = more binding, comparable within an allelic series)	11.7 upbm affinity estimate (log intensity, higher = more binding, comparable within an allelic series)	12.3 upbm affinity estimate (log intensity, higher = more binding, comparable within an allelic series)	12.5 upbm affinity estimate (log intensity, higher = more binding, comparable within an allelic series)	8.48 upbm affinity estimate (log intensity, higher = more binding, comparable within an allelic series)	12.1 upbm affinity estimate (log intensity, higher = more binding, comparable within an allelic series)	10.5 upbm affinity estimate (log intensity, higher = more binding, comparable within an allelic series)	13.5 upbm affinity estimate (log intensity, higher = more binding, comparable within an allelic series)	12.5 upbm affinity estimate (log intensity, higher = more binding, comparable within an allelic series)	10.9 upbm affinity estimate (log intensity, higher = more binding, comparable within an allelic series)	10.2 upbm affinity estimate (log intensity, higher = more binding, comparable within an allelic series)	10.9 upbm affinity estimate (log intensity, higher = more binding, comparable within an allelic series)	8.89 upbm affinity estimate (log intensity, higher = more binding, comparable within an allelic series)	11.5 upbm affinity estimate (log intensity, higher = more binding, comparable within an allelic series)	8.69 upbm affinity estimate (log intensity, higher = more binding, comparable within an allelic series)	–	–	–	–	–
AATTAGTG	–	11.8 upbm affinity estimate (log intensity, higher = more binding, comparable within an allelic series)	12.4 upbm affinity estimate (log intensity, higher = more binding, comparable within an allelic series)	12.8 upbm affinity estimate (log intensity, higher = more binding, comparable within an allelic series)	8.36 upbm affinity estimate (log intensity, higher = more binding, comparable within an allelic series)	12.3 upbm affinity estimate (log intensity, higher = more binding, comparable within an allelic series)	10.6 upbm affinity estimate (log intensity, higher = more binding, comparable within an allelic series)	13.5 upbm affinity estimate (log intensity, higher = more binding, comparable within an allelic series)	12.4 upbm affinity estimate (log intensity, higher = more binding, comparable within an allelic series)	11.1 upbm affinity estimate (log intensity, higher = more binding, comparable within an allelic series)	10.1 upbm affinity estimate (log intensity, higher = more binding, comparable within an allelic series)	11.1 upbm affinity estimate (log intensity, higher = more binding, comparable within an allelic series)	–	11.6 upbm affinity estimate (log intensity, higher = more binding, comparable within an allelic series)	8.46 upbm affinity estimate (log intensity, higher = more binding, comparable within an allelic series)	11.9 upbm affinity estimate (log intensity, higher = more binding, comparable within an allelic series)	11.7 upbm affinity estimate (log intensity, higher = more binding, comparable within an allelic series)	13.1 upbm affinity estimate (log intensity, higher = more binding, comparable within an allelic series)	10.8 upbm affinity estimate (log intensity, higher = more binding, comparable within an allelic series)	12.2 upbm affinity estimate (log intensity, higher = more binding, comparable within an allelic series)
CCGAGCGG	–	–	–	–	–	–	–	–	–	–	–	–	–	9.89 upbm affinity estimate (log intensity, higher = more binding, comparable within an allelic series)	–	–	–	–	–	–
AATTAGTA	–	11.7 upbm affinity estimate (log intensity, higher = more binding, comparable within an allelic series)	12.2 upbm affinity estimate (log intensity, higher = more binding, comparable within an allelic series)	–	8.49 upbm affinity estimate (log intensity, higher = more binding, comparable within an allelic series)	11.9 upbm affinity estimate (log intensity, higher = more binding, comparable within an allelic series)	10.5 upbm affinity estimate (log intensity, higher = more binding, comparable within an allelic series)	13.3 upbm affinity estimate (log intensity, higher = more binding, comparable within an allelic series)	12.3 upbm affinity estimate (log intensity, higher = more binding, comparable within an allelic series)	10.9 upbm affinity estimate (log intensity, higher = more binding, comparable within an allelic series)	9.94 upbm affinity estimate (log intensity, higher = more binding, comparable within an allelic series)	11 upbm affinity estimate (log intensity, higher = more binding, comparable within an allelic series)	–	11.5 upbm affinity estimate (log intensity, higher = more binding, comparable within an allelic series)	8.57 upbm affinity estimate (log intensity, higher = more binding, comparable within an allelic series)	11.7 upbm affinity estimate (log intensity, higher = more binding, comparable within an allelic series)	11.5 upbm affinity estimate (log intensity, higher = more binding, comparable within an allelic series)	–	–	–
AATTATAA	–	–	–	–	8.51 upbm affinity estimate (log intensity, higher = more binding, comparable within an allelic series)	–	–	13.4 upbm affinity estimate (log intensity, higher = more binding, comparable within an allelic series)	12.4 upbm affinity estimate (log intensity, higher = more binding, comparable within an allelic series)	–	9.95 upbm affinity estimate (log intensity, higher = more binding, comparable within an allelic series)	–	–	–	8.6 upbm affinity estimate (log intensity, higher = more binding, comparable within an allelic series)	–	–	–	–	–
